Data: PubChem BioAssay (NCI)
The panel holds about 83,000 compounds, 20% with a hit somewhere; the sample as a whole holds those more often.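 A percent growth of 40 corresponds to 60% growth inhibition; 0 means no net growth; -100 means all cells died. Active threshold: below 10.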 Active and inactive are the calls of the source.

Columns and labels:
Assay in all cases: NCI-60 one-dose screen, 48 h (100 = growth as untreated, 0 = no growth, -100 = all killed)
Settings in all cases: 10 µM unless noted
SR leukemia = tested on: SR leukemia
RPMI-8226 leukemia = tested on: RPMI-8226 leukemia
OVCAR-8 ovarian = tested on: OVCAR-8 ovarian
OVCAR-5 ovarian = tested on: OVCAR-5 ovarian
OVCAR-4 ovarian = tested on: OVCAR-4 ovarian
SK-OV-3 ovarian = tested on: SK-OV-3 ovarian
IGROV1 ovarian = tested on: IGROV1 ovarian
OVCAR-3 ovarian = tested on: OVCAR-3 ovarian
HS 578T breast = tested on: HS 578T breast
NCI/ADR-RES ovarian = tested on: NCI/ADR-RES ovarian
T-47D breast = tested on: T-47D breast
BT-549 breast = tested on: BT-549 breast
MDA-MB-435 melanoma = tested on: MDA-MB-435 melanoma
SW-620 colon = tested on: SW-620 colon
MCF7 breast = tested on: MCF7 breast
HCT-116 colon = tested on: HCT-116 colon
HCC-2998 colon = tested on: HCC-2998 colon
KM12 colon = tested on: KM12 colon

Measured: growth

O=C(O)c1nn(-c2ccc(Cl)cc2)nc1N1CCCC1
inactive: SR leukemia 99% | RPMI-8226 leukemia 101% | OVCAR-8 ovarian 96% | OVCAR-5 ovarian 94.9% | OVCAR-4 ovarian 91.2% | SK-OV-3 ovarian 97.2% | IGROV1 ovarian 93% | OVCAR-3 ovarian 105% | HS 578T breast 97% | NCI/ADR-RES ovarian 99.5% | T-47D breast 94.4% | BT-549 breast 95.4% | MDA-MB-435 melanoma 100% | SW-620 colon 90.6% | MCF7 breast 91% | HCT-116 colon 101% | HCC-2998 colon 103% | KM12 colon 107%

O=C1N/C(=N/N=C(c2ccccc2)c2ccccc2)S/C1=C\c1ccc(Br)cc1
inactive: SR leukemia 83.3% | RPMI-8226 leukemia 95.6% | OVCAR-8 ovarian 95.6% | OVCAR-5 ovarian 102% | OVCAR-4 ovarian 96.8% | SK-OV-3 ovarian 97.2% | IGROV1 ovarian 91.9% | OVCAR-3 ovarian 102% | HS 578T breast 95% | NCI/ADR-RES ovarian 103% | T-47D breast 84.7% | BT-549 breast 97% | MDA-MB-435 melanoma 103% | SW-620 colon 90.7% | MCF7 breast 99.6% | HCT-116 colon 81.8% | HCC-2998 colon 99.5% | KM12 colon 92.9%

C(CCCSC1=NCCN1)CCSC1=NCCN1
inactive: SR leukemia 95.9% | RPMI-8226 leukemia 107% | OVCAR-8 ovarian 98.4% | OVCAR-5 ovarian 89.8% | OVCAR-4 ovarian 98.2% | SK-OV-3 ovarian 112% | IGROV1 ovarian 101% | OVCAR-3 ovarian 107% | HS 578T breast 104% | NCI/ADR-RES ovarian 94.4% | T-47D breast 101% | BT-549 breast 112% | MDA-MB-435 melanoma 103% | SW-620 colon 98.2% | MCF7 breast 97.5% | HCT-116 colon 90.7% | HCC-2998 colon 103% | KM12 colon 113%

O=C1c2ccccc2-c2c1c1ccncc1c(=O)n2CCCn1ccnc1
active: SR leukemia -16.2% | MCF7 breast 9.35% | HCT-116 colon 5.31%
inactive: RPMI-8226 leukemia 34.1% | OVCAR-8 ovarian 32.9% | OVCAR-5 ovarian 88.5% | OVCAR-4 ovarian 72.7% | SK-OV-3 ovarian 73.6% | IGROV1 ovarian 44.9% | OVCAR-3 ovarian 67.1% | HS 578T breast 60.8% | NCI/ADR-RES ovarian 53.6% | T-47D breast 23.6% | BT-549 breast 46.7% | MDA-MB-435 melanoma 86.3% | SW-620 colon 18.7% | HCC-2998 colon 73.9% | KM12 colon 32.8%

O=C(O)c1cc2ccccc2s1
inactive: SR leukemia 104% | RPMI-8226 leukemia 105% | OVCAR-8 ovarian 102% | OVCAR-5 ovarian 103% | OVCAR-4 ovarian 113% | SK-OV-3 ovarian 103% | IGROV1 ovarian 106% | OVCAR-3 ovarian 120% | HS 578T breast 99.3% | NCI/ADR-RES ovarian 108% | T-47D breast 91.9% | BT-549 breast 108% | MDA-MB-435 melanoma 104% | SW-620 colon 103% | MCF7 breast 111% | HCT-116 colon 105% | HCC-2998 colon 107% | KM12 colon 108%

CC/C(=C(/c1ccc(Cl)cc1)c1ccc(OCCN2CCCCCC2)cc1)c1ccccc1
active: SR leukemia 6.94%
inactive: RPMI-8226 leukemia 48.9% | OVCAR-8 ovarian 84.8% | OVCAR-5 ovarian 85.2% | OVCAR-4 ovarian 79.6% | SK-OV-3 ovarian 114% | IGROV1 ovarian 97.3% | OVCAR-3 ovarian 93.9% | HS 578T breast 89.7% | NCI/ADR-RES ovarian 90.8% | T-47D breast 68.5% | BT-549 breast 114% | MDA-MB-435 melanoma 90.5% | SW-620 colon 44.7% | MCF7 breast 76.3% | HCT-116 colon 62.7% | HCC-2998 colon 97.8% | KM12 colon 55%

Cn1ccnc1C(=O)/C=C/c1ccc(C(=O)Nc2c(F)c(F)c(F)c(F)c2F)cc1
inactive: OVCAR-8 ovarian 20.6% | OVCAR-5 ovarian 13.1% | OVCAR-4 ovarian 22.4% | SK-OV-3 ovarian 62.1% | HS 578T breast 48.5% | BT-549 breast 22.4% | MDA-MB-435 melanoma 48.7% | MCF7 breast 13%
active: SR leukemia -17.4% | RPMI-8226 leukemia -9.03% | IGROV1 ovarian 0.574% | OVCAR-3 ovarian -4% | NCI/ADR-RES ovarian 7.31% | T-47D breast 9.11% | SW-620 colon -14.3% | HCT-116 colon -21.5% | HCC-2998 colon -4.74% | KM12 colon -58.7%

N#Cc1c(-c2ccc(F)cc2)cc(-c2cccc(Cl)c2)[nH]c1=O
inactive: SR leukemia 113% | RPMI-8226 leukemia 42.1% | OVCAR-8 ovarian 53.4% | OVCAR-5 ovarian 112% | OVCAR-4 ovarian 28% | SK-OV-3 ovarian 79.3% | IGROV1 ovarian 62.8% | HS 578T breast 46% | NCI/ADR-RES ovarian 71.2% | T-47D breast 59.9% | BT-549 breast 54.6% | MDA-MB-435 melanoma 77.1% | SW-620 colon 104% | MCF7 breast 54.5% | HCT-116 colon 67.1% | HCC-2998 colon 94.2% | KM12 colon 56.1%
active: OVCAR-3 ovarian 7.21%

COc1cc2cc(Oc3ccc(NC(=O)Nc4ccc(Cl)c(Cl)c4)cc3)c(C)nc2cc1OCCN1CCCCC1
active: SR leukemia -3.12% | OVCAR-4 ovarian -16.5%
inactive: RPMI-8226 leukemia 79.1% | OVCAR-8 ovarian 32.1% | OVCAR-5 ovarian 137% | SK-OV-3 ovarian 119% | IGROV1 ovarian 93.4% | OVCAR-3 ovarian 105% | HS 578T breast 108% | NCI/ADR-RES ovarian 99.5% | T-47D breast 85.9% | BT-549 breast 88.1% | MDA-MB-435 melanoma 74.2% | SW-620 colon 14.4% | MCF7 breast 55.9% | HCT-116 colon 91.3% | HCC-2998 colon 104% | KM12 colon 63.3%

CC1(C)CCC[C@]23C(=O)O[C@](O)(C(=O)C4=C[C@@](C)(/C=C/CCCc5ccc6ccc7cccc8ccc5c6c78)CC[C@@]42O)[C@@H]13
active: SR leukemia 9% | RPMI-8226 leukemia -21.4% | OVCAR-8 ovarian -34.2% | OVCAR-5 ovarian -75.7% | OVCAR-4 ovarian -92.3% | SK-OV-3 ovarian -66.2% | IGROV1 ovarian -83% | OVCAR-3 ovarian -82% | HS 578T breast -7.13% | NCI/ADR-RES ovarian -18.7% | T-47D breast -60.5% | BT-549 breast -71.9% | MDA-MB-435 melanoma -92.4% | SW-620 colon -63.3% | MCF7 breast -57.4% | HCT-116 colon -91.8% | HCC-2998 colon -86% | KM12 colon -83.3%

Nc1ccc(Cl)c2c(=O)c3ccccc3[nH]c12
inactive: SR leukemia 100% | RPMI-8226 leukemia 71% | OVCAR-8 ovarian 92.2% | OVCAR-5 ovarian 93.2% | OVCAR-4 ovarian 53.8% | SK-OV-3 ovarian 89.2% | IGROV1 ovarian 94.7% | OVCAR-3 ovarian 75.2% | HS 578T breast 98% | NCI/ADR-RES ovarian 97% | T-47D breast 82.6% | BT-549 breast 75.4% | MDA-MB-435 melanoma 86.3% | SW-620 colon 86% | MCF7 breast 65% | HCT-116 colon 84.9% | HCC-2998 colon 88.6% | KM12 colon 89.7%

CCCN1C(=O)N(CCC)C2C1NC(=S)N2/N=C/C=C/c1ccccc1OC (stereo unspecified)
active: OVCAR-3 ovarian -20.9% | HS 578T breast 9.95% | NCI/ADR-RES ovarian 9.94% | MDA-MB-435 melanoma -56.1%
inactive: SR leukemia 22% | RPMI-8226 leukemia 19% | OVCAR-8 ovarian 12.2% | OVCAR-5 ovarian 26.7% | OVCAR-4 ovarian 55.2% | SK-OV-3 ovarian 34.9% | IGROV1 ovarian 30.6% | T-47D breast 40.3% | BT-549 breast 56% | SW-620 colon 22% | MCF7 breast 17.4% | HCT-116 colon 18.3% | HCC-2998 colon 20.3% | KM12 colon 21.1%

CN1CC(c2ccccc2)C(C(=O)c2ccc(Br)cc2)C12C(=O)Nc1ccccc12 (stereo unspecified)
inactive: SR leukemia 97% | RPMI-8226 leukemia 88.2% | OVCAR-8 ovarian 98.8% | OVCAR-5 ovarian 98.9% | OVCAR-4 ovarian 96.3% | SK-OV-3 ovarian 93.6% | IGROV1 ovarian 79.7% | OVCAR-3 ovarian 101% | HS 578T breast 94.2% | NCI/ADR-RES ovarian 79.7% | T-47D breast 81.5% | BT-549 breast 111% | MDA-MB-435 melanoma 106% | SW-620 colon 95.4% | MCF7 breast 98.5% | HCT-116 colon 86.3% | HCC-2998 colon 99.7% | KM12 colon 101%

O=C(Nc1ncc(Cc2ccccc2)s1)c1cc(-c2ccccc2)nc2ccccc12
inactive: SR leukemia 105% | RPMI-8226 leukemia 95.7% | OVCAR-8 ovarian 98.4% | OVCAR-5 ovarian 98.6% | OVCAR-4 ovarian 108% | SK-OV-3 ovarian 96.7% | IGROV1 ovarian 87.3% | OVCAR-3 ovarian 104% | HS 578T breast 92.6% | NCI/ADR-RES ovarian 87.8% | T-47D breast 91.7% | BT-549 breast 99.3% | MDA-MB-435 melanoma 104% | SW-620 colon 96.2% | MCF7 breast 91.1% | HCT-116 colon 95.3% | HCC-2998 colon 99.2% | KM12 colon 105%

CCC(=C(c1ccc(OCCN(CC)CC)cc1)c1ccc(OCCN(CC)CC)cc1)c1ccc(Cl)cc1
active: SR leukemia -39.7% | RPMI-8226 leukemia -48.5% | OVCAR-8 ovarian -49.8% | OVCAR-5 ovarian -52.8% | OVCAR-4 ovarian -38.9% | IGROV1 ovarian -78.6% | OVCAR-3 ovarian -72.2% | HS 578T breast -44.3% | NCI/ADR-RES ovarian -33.1% | T-47D breast -55.4% | MDA-MB-435 melanoma -92% | SW-620 colon -75.5% | MCF7 breast -73.3% | HCT-116 colon -87.7% | HCC-2998 colon -91% | KM12 colon -82.2%
inactive: SK-OV-3 ovarian 55.4% | BT-549 breast 61.5%

Nc1ncc(-c2ccc3ncnc(N4CCc5cc(F)c(Cl)cc54)c3c2)cn1
active: IGROV1 ovarian 9.49% | T-47D breast 8.79%
inactive: SR leukemia 36.5% | RPMI-8226 leukemia 20.8% | OVCAR-8 ovarian 45.4% | OVCAR-5 ovarian 27% | OVCAR-4 ovarian 54.6% | SK-OV-3 ovarian 29.4% | OVCAR-3 ovarian 37.9% | HS 578T breast 13.2% | NCI/ADR-RES ovarian 50.4% | BT-549 breast 33.7% | MDA-MB-435 melanoma 55.8% | SW-620 colon 66.4% | MCF7 breast 24.3% | HCT-116 colon 46.9% | HCC-2998 colon 61.5% | KM12 colon 58%

Cc1ccc(-c2nnc(SCc3nc(N)nc(Nc4ccccc4F)n3)n2-c2ccccc2)cc1
inactive: SR leukemia 92.4% | RPMI-8226 leukemia 83.7% | OVCAR-8 ovarian 88% | OVCAR-5 ovarian 95.9% | OVCAR-4 ovarian 86.7% | SK-OV-3 ovarian 102% | IGROV1 ovarian 81.4% | OVCAR-3 ovarian 102% | HS 578T breast 87.1% | NCI/ADR-RES ovarian 98.2% | T-47D breast 85% | BT-549 breast 97.9% | MDA-MB-435 melanoma 99.6% | SW-620 colon 93.6% | MCF7 breast 94.9% | HCT-116 colon 98.4% | HCC-2998 colon 126% | KM12 colon 101%
